# In PubChem BioAssay AID1347075 (National Center for Advancing Translational Sciences (NCATS), 2019):
# Out of some 400,000 compounds screened, about 5,500 (1.4%) were called active. Not shown: some 9% with an inconclusive outcome. The call rests on the fitted dose curve; in most records, active means well fitted cell-killing curve with a large enough effect; inconclusive means small, poorly fitted or top-dose-only effect, or effect the other way; inactive means flat fitted curve, though single readings scatter. This excerpt belongs to a sample that is enriched for actives.
# Test: qHTS assay for MDR1-selective chemotherapeutics: Primary screen using the parental adenocarcinoma cell KB-3-1; further: nearly all actives have a fitted effect of over 60% in size
# Conditions: KB-3-1 viability, CellTiter-Glo ATP luminescence, 72 h; series mostly up to 46.1 µM; activity change, negative = cytotoxic: at the top concentration
# Excerpt: A prime difficulty in effectively treating cancer is the development of cellular resistance to multiple structurally unrelated anticancer drugs, a phenomenon known as multidrug resistance (MDR). […] Numerous strategies to overcome P-gp-mediated MDR have been explored, including the design of drugs that evade recognition and efflux, and development of inhibitors to block efflux and restore drug accumulation. […] An alternative approach is to exploit resistance by identifying drugs that target MDR cells over the non-resistant parental cells from which they were selected. […] The development of MDR1-selective agents represents a new strategy for resolving multidrug resistance, as it remains a long-standing clinical challenge for cancer chemotherapy.
# Our goal is to identify compounds that selectively kill P-gp-expressing MDR cells. We will identify MDR1-selective compounds by comparing toxicity of compounds in the screening library against parental, drug-naive (KB-3-1) adenocarcinoma cells as well as their drug-selected MDR sub-line (KB-V1). The differential toxicity of compounds against these two cell lines will be used to identify MDR1-selective compounds, whose cytotoxicity is potentiated, rather than diminished, by P-gp expression. This assay will be utilized to conduct a quantitative high-throughput screen (qHTS) in collaboration with the NIH Chemical Genomics Center to identify selective agents, and probe hits arising from the screen will be validated using secondary assays and characterized through a well-established follow-up research program. This screen was run against the entire NCGC library collection of about 400,000 compounds.
# NIH Molecular Libraries Probe Production Network [MLPCN]
# NIH Chemical Genomics Center [NCGC]
# PI: Michael Gottesman PhD, National Cancer Institute, NIH
# Briefly, 5 microL of media containing either KB-3-1 cells (columns 1-2, 4-48) are dispensed into Greiner white, treated solid-bottom 1536-well assay plates (media-only control is added to column 3). Compounds are then transferred via Kalypsys pin tool equipped with 1536-pin array (10 nL slotted pins, V&P Scientific, San Diego, CA). Following addition of compound, the plates are incubated at 37 degrees C for 72 hours. CellTiter-Glo (2.5 µL/well) is then added, and the plates are read in a ViewLux reader (Perkin-Elmer, clear luminescence filter, 1 second exposure, 1x binning) following a 10 minute incubation. All cells are dispensed in DMEM phenol-red free media containing 10% FBS.
# Library plates were screened starting from the lowest and proceeding to the highest concentration. Vehicle-only plates, with DMSO being pin-transferred to columns 5-48, will be inserted uniformly at the beginning and the end of each library in order to monitor and record any shifts in the background, which can be affected by reagent dispensers or loss in enzyme activity over time. Screening data will be corrected, normalized, and concentration-effect relationships will be derived by using publicly-available NCGC, NCATS curve fitting algorithms (http://ncgc.nih.gov/pub/openhts).
# On the % scale 0 is the no-effect control and ±100 the full control effect; potency means the concentration at half of the fitted maximal effect.
SMILES,Potency,"activity change, negative = cytotoxic"
Cc1nnc2n1N=C(c1ccc3c(c1)NC(=O)CO3)CS2,–,-55.2% (inactive)
Cc1nn(-c2ccccc2)c(C)c1NC(=O)CCl,14.6 µM (active),–
CO[C@H]1O[C@@H]2O[C@@]3(C)CC[C@@H]4[C@@H](C)CC[C@@H]([C@H]1C)[C@@]24OO3,–,0% (inactive)
CN1C(=O)c2ccccc2Sc2ccc(NC(=O)Cc3ccc(Cl)cc3)cc21,–,3.86% (inactive)
Cc1csc2nc(COc3ccc(NC(=O)COc4ccccc4)cc3)cc(=O)n12,–,0.478% (inactive)
Cc1ccc(O)c(/C=N/NC(=O)COc2ccc3c(C)cc(=O)oc3c2)c1,18.4 µM (active),–
COc1cccc(NC(=O)CSc2cc(=O)n(C)c3ccc(Cl)cc23)c1,–,-2.78% (inactive)
O=C(NNS(=O)(=O)c1ccc(F)cc1)c1ccc([N+](=O)[O-])cc1Cl,–,-17% (inactive)
COc1ccc(Cn2cc(C(=O)c3ccc(C)cc3)c(=O)c3cc(OC)c(OC)cc32)cc1,–,11.2% (inactive)
CC1(C)Cc2ccccc2-c2c[nH]c(=O)n21,–,6.54% (inactive)
C=CCn1c(SCC(=O)NCCCO)nc2sc3c(c2c1=O)CCC3,–,2.97% (inactive)
O=C(NNC(=O)c1cc(S(=O)(=O)N2CCCCC2)ccc1Cl)c1ccccc1O,–,-19.1% (inactive)
Cc1c(/C=N/N2C(=O)C3C4C=CC(C4)C3C2=O)c2ccccc2n1C (configuration not stated),–,-9.92% (inactive)
COc1ccc(-c2onc(C)c2C)cc1S(=O)(=O)NCC1CCN(Cc2cccc(F)c2)CC1,–,-14.5% (inactive)
Cc1noc(C)c1COC(=O)COc1ccc(-c2ccccc2)cc1,–,-1.36% (inactive)
COc1ccc(/C=C2/CCCc3ccccc3C2=O)cc1,0.651 µM (active),–
Cc1ccccc1CNC(=O)c1cccc(NC(=O)c2nsc3ccccc23)c1,–,-18.2% (inactive)
Cc1cn(C)c(CC(=O)NCc2ccccc2)c1C(=O)O,–,0.565% (inactive)
Cc1ccc(CSc2oc(-c3cccs3)nc2S(=O)(=O)c2ccc(C)cc2)cc1,–,-8.61% (inactive)
CCOC(=O)c1c(NC(=O)CSc2cn(CCNC(=O)c3cccc(C(F)(F)F)c3)c3ccccc23)sc2c1CCC2,–,9.88% (inactive)
COCCNc1nc(-n2nc(C)cc2C)nc2sc3c(c12)CCCC3,11.6 µM (active),–

SMILES,Potency,"activity change, negative = cytotoxic"
CC(=O)c1ccc(Oc2cc(C)nc(-n3nc(C)cc3C)n2)cc1,0.651 µM (active),–
COc1cc2[nH]c(C)c(CCN3CCN(c4ccccc4)CC3)c2cc1OC,–,0% (inactive)
CCCc1ccc(OCCNC(=O)c2ccccc2Br)cc1,–,1.59% (inactive)
CCOc1ccc(CNC(=O)c2cccc(Nc3nc4ccccc4n4nnnc34)c2)cc1OC,–,-1.42% (inactive)
CCN(CC)c1ccc(/C=N/NC(=O)c2cnccn2)c(O)c1,0.731 µM (active),–
S=c1[nH]nc(-c2ccco2)n1/N=C/c1ccc(Br)s1,–,-2.84% (inactive)
Oc1ccccc1-c1nc(/C=C/c2ccc(F)cc2)no1,–,-0.486% (inactive)
O=C(Nc1nnc(Cc2ccc(Cl)cc2)s1)c1ccncc1,–,4.01% (inactive)
Cc1nc2c(-c3ccccc3)c(C)nn2c(C)c1CCC(=O)NCCc1ccccc1,–,6.79% (inactive)
COc1ccc(CNc2nc(-c3ccc(Cl)cc3)cc(C(F)(F)F)n2)cc1,–,2.34% (inactive)
CCCOc1ccc(-c2cccc(NS(=O)(=O)c3ccccc3)c2)nn1,–,-16.5% (inactive)
Cc1ccc2c(c1)C1CN(C)CCC1N2C(=O)c1ccccc1NS(=O)(=O)c1ccc(F)cc1C (configuration not stated),–,-7.9% (inactive)
Cc1sc2ncn(CC(=O)N3CCN(c4ccc(F)cc4)CC3)c(=O)c2c1S(=O)(=O)N1CCN(c2ncccn2)CC1,–,-0.197% (inactive)
CCc1nc(C)ccc1OCC(=O)N(CC)CC,–,-4.05% (inactive)
COc1ccc(Nc2cc(C)nc(-n3nc(C)cc3C)n2)cc1,0.731 µM (active),–
Cc1ccc(Cc2nc3ccccc3nc2SCC(=O)Nc2cccc(C(F)(F)F)c2)cc1,–,-20.9% (inactive)
COc1cc(C(O)c2nc(-c3cccc(C(=O)O)c3)cs2)ccc1F (configuration not stated),–,0% (inactive)
COc1cc(C(=O)Nc2ccc(OCc3cc(=O)n4ccc(C)cc4n3)cc2)cc(OC)c1OC,–,0.04% (inactive)
Cn1c(=O)c2c(SCC(=O)N3CCc4ccccc43)nc(-c3ccc(Cl)cc3)nc2n(C)c1=O,–,-2.78% (inactive)
COC(=O)c1sccc1S(=O)(=O)N(CC(=O)Nc1ccc(C)c(F)c1)c1ccc(C)c(C)c1,–,-20% (inactive)
COc1ccc(-c2cc(-c3nc(-c4cc(OC)c(OC)c(OC)c4)no3)[nH]n2)c(OC)c1,–,-12.8% (inactive)

SMILES,Potency,"activity change, negative = cytotoxic"
COc1ccc(N(C)C(=O)C2CCN(S(=O)(=O)c3cc(Br)cc4c3N(C(C)=O)CC4)CC2)cc1,–,7.14% (inactive)
CCCNC(=O)C1CCC(Cn2c(=O)c3sccc3n(Cc3ccccc3F)c2=O)CC1 (configuration not stated),–,3.19% (inactive)
CN(Cc1cncn1C)c1ncnc2ccc(-c3ccc4c(c3)OCO4)cc12,–,20% (inactive)
O=C(Nc1nnc(C2CC(=O)N(c3ccc(Cl)cc3)C2)s1)c1ccco1 (configuration not stated),–,13.2% (inactive)
CCCSc1nc2sc3c(c2c(=O)n1-c1cccc(Br)c1)CC(C)(C)OC3,–,-5.87% (inactive)
CC[n+]1cc(C)ccc1/C=C/c1ccc(N(C)C)cc1,1.84 µM (active),–
S=C(NCCCc1cnc[nH]1)NCCCN(Cc1ccc(Cl)c(Cl)c1)c1ccc(Br)cn1,13 µM (active),–
COc1cccc(CNC(=O)C2CCN(S(=O)(=O)c3ccc4c(ccn4C)c3)CC2)c1,–,6.47% (inactive)
c1ccc(Cc2cc[n+](Cc3ccccc3)cc2)cc1,18.4 µM (active),–
CC1=C(C(=O)Nc2ccccc2)C(c2ccc(C)cc2)n2nc(SCc3ccccc3C)nc2N1 (configuration not stated),–,7.5% (inactive)
CCOc1ccccc1NC(=O)CN1CCCN(Cc2cccc(Cl)c2)S1(=O)=O,–,4.79% (inactive)
CC(=O)Nc1cccc(-c2ccnc3c2CC(C)(C(=O)NCc2ccco2)O3)c1 (configuration not stated),–,-6.09% (inactive)
CCN(CC)S(=O)(=O)c1ccc(N(C)CCc2ccc(OC)c(OC)c2)nc1,–,-18.5% (inactive)
COc1cccc(C(c2c(O)cc(C)n(Cc3ccco3)c2=O)N2CCN(c3ccccc3)CC2)c1 (configuration not stated),–,3.01% (inactive)
CSc1nn(Cc2cccc(C)c2)c(N)c1S(=O)(=O)c1ccccc1,–,-14.3% (inactive)
Fc1ccc2[nH]c3c(N4CCSCC4)ncnc3c2c1,5.17 µM (active),–
NS(=O)(=O)c1ccc(CNC(=O)c2cnccn2)cc1,–,3.21% (inactive)
Cc1nn(-c2ccccc2)c(C)c1NC(=O)COC(=O)c1cc(Cl)ccc1O,–,9.05% (inactive)
Cc1cc(-c2n[nH]c(=S)n2/N=C/C(Br)=C/c2ccccc2)n[nH]1,5.8 µM (active),–
CC1CCN(c2ccc(C(=O)NCc3ccc4c(c3)OCO4)cc2[N+](=O)[O-])CC1,–,3.15% (inactive)
